Data taken from PubChem BioAssay (Tox21).
“And” between values parts separate entries of the source, which are not always exact repeats. Equal entries are not always repeated. Records with an inconclusive call do not appear. Where a call stands in place of a potency, no number is given. A structure can be active in one record and inactive in another. The source made the active and inactive calls. Calls follow the shape of the dose curve; as a rule, active = well fitted activation curve with a large enough effect in the repeat runs; inconclusive = weak or mixed curves; inactive = flat fitted curve, though single readings scatter.

assay: A CellTox Green Cytotoxicity Assay to monitor cytotoxicity in HepG2 cells - 40 hour (AID 1224879); settings: CellTox Green fluorescence; series mostly up to 76.8 µM; also: nearly all actives have a fitted effect of over 40% in size
Summary of the method: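 HepG2, 600 cells/well premixed w/ CellTox Green; 5 h settle, 37 C/5% CO2; pintool cpd add (DMSO); 37 C, 40 h; fluorescence read at 0, 8, 16, 24, 32, 40 h.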
Potency is read from the fitted curve at half-maximal effect.

SMILES | Potency
CC(C)NCC(O)c1ccc(O)c(O)c1 (centres undefined) | inactive
Cn1c(=O)c2c(ncn2C)n(C)c1=O | inactive
CCCCCCCCCCCC[N+](C)(C)Cc1ccccc1 | 13.5 µM (active) and 18.9 µM (active) and 8.49 µM (active)
CCCCCCCC(=O)OCC(COC(=O)CCCCCCC)OC(=O)CCCCCCC | inactive
O=C1OC2(c3ccccc31)c1cc(Br)c(O)c(Br)c1Oc1c2cc(Br)c(O)c1Br | 5.58 µM (active) and 14.2 µM (active) and 23.9 µM (active)
NS(=O)(=O)c1cc2c(cc1Cl)NCNS2(=O)=O | inactive
CC(O)(P(=O)(O)O)P(=O)(O)O | inactive
Cc1ccc(S(=O)(=O)O)cc1 | inactive
CN1CCc2cccc3c2[C@H]1Cc1ccc(O)c(O)c1-3 | 49.5 µM (active) and 18.3 µM (active) and inactive
O=C1NS(=O)(=O)c2ccccc21 | inactive
F[B-](F)(F)F | inactive and 39.5 µM (active)
Cc1cc(C)nc(NS(=O)(=O)c2ccc(N)cc2)n1 | inactive
CN(C)CCOC(c1ccccc1)c1ccccc1 | inactive
CCOc1ccc(NC(C)=O)cc1 | inactive
Cc1c(C(=O)O)c(O)cc2c1C(=O)c1c(O)c([C@@H]3O[C@H](CO)[C@@H](O)[C@H](O)[C@H]3O)c(O)c(O)c1C2=O | inactive
Cc1ncc([N+](=O)[O-])n1C | inactive
C/C=C/C=C/C(=O)O | inactive
O=c1[nH]cnc2c1ncn2[C@H]1CC[C@@H](CO)O1 | inactive
NC(=O)n1c(O)c(C(=O)c2cccs2)c2cc(Cl)ccc21 | inactive
CCCCCCCCCCCCCCCC[N+](C)(C)Cc1ccccc1 | 20.1 µM (active) and 14 µM (active) and 10.7 µM (active)
CCN(CC)C(=O)c1cccc(C)c1 | inactive
Cc1ncc([N+](=O)[O-])n1CCO | inactive
CN(C)CCOC(C)(c1ccccc1)c1ccccn1 (centres undefined) | inactive
NS(=O)(=O)O | inactive
C=C(C)C(=O)OCC(C)O (centres undefined) | inactive
CCCCOC(=O)c1ccc(O)cc1 | inactive
O=C(O)CC(O)C(=O)O (centres undefined) | inactive
CCc1nc(N)nc(N)c1-c1ccc(Cl)cc1 | inactive
CN1[C@@H]2CC(OC(=O)[C@H](CO)c3ccccc3)C[C@H]1[C@@H]1O[C@@H]12 (some centres undefined) | inactive
